Assay results taken from PubChem BioAssay AID1851 (National Center for Advancing Translational Sciences (NCATS), 2009).
Values joined by “and” are separate entries in the source; they are usually repeats but may differ in a detail not shown here. Identical values can stand only once. Out of some 16,000 compounds screened, about 2,600 (16%) were called active. Inconclusive results (about 20%) are left out. Calls follow the shape of the dose curve; as a rule, active = well fitted curve in the direction sought with a large enough effect; inconclusive = small, poorly fitted or top-dose-only effect, or effect the other way; inactive = no such curve, though single readings can be large or run the other way. The list is a sample of the results. Where a structure was tested more than once in an assay, its records may differ in their call.

Biological target: Cytochrome P450 2D6 (Homo sapiens) (UniProt P10635)
Sequence (P10635 whole entry, looked up): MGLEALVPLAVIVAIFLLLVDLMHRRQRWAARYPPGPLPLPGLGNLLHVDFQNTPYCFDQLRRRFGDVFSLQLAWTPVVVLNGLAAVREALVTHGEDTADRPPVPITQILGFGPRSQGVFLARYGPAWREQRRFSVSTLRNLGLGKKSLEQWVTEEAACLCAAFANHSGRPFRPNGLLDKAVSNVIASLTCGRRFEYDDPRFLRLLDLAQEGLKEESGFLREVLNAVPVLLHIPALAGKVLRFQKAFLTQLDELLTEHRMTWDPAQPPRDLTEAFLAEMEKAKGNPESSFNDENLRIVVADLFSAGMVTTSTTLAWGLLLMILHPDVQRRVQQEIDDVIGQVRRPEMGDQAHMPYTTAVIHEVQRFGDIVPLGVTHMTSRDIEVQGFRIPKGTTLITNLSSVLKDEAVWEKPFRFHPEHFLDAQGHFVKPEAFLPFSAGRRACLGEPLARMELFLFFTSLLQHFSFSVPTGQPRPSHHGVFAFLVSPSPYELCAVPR
Assay: Cytochrome panel assay with activity outcomes
Settings: recombinant CYP, pro-luciferin dealkylation, luminescence, p450-cyp2d6; series mostly up to 57.1 µM
% is scaled to controls: 0 for no effect and ±100 for the full control effect.

Row | SMILES | activity, negative = inhibition | AC50
1 | CCCC[C@@H]1C[C@H]1C(NC(=O)c1cccs1)c1ccc(Cl)cc1 (stereo partly specified) |  | inactive
2 | Cc1cc2c(=O)[nH]c(N)nc2nc1C | 14.7% [at 11.4 µM] (inactive) | 
3 | C=CC[C@@H]1C=C[C@@H](O/N=C\[C@@H](OC)[C@H](C)/C=C\CC(=O)OC)[C@@H](CO)O1 | 4.18% [at 11.4 µM] (inactive) | 
4 | O=C(NCCc1ccc(Cl)cc1)C1CCN(S(=O)(=O)N2CCC3(CC2)OCCO3)CC1 |  | 14.1 µM (active)
5 | CC(=O)Nc1ccc(Sc2ncccc2C(=O)Nc2ccc(F)cc2)cn1 |  | inactive
6 | CCn1nc2cc(C(=O)NCC34CC5CC(CC(C5)C3)C4)ccc2c1OC |  | inactive
7 | O=c1c(-c2ccccc2)nc2cnc(N3CCOCC3)nc2n1C[C@H]1CCCO1 |  | inactive
8 | COCC1C2CC[C@H]3C(OCc4ccc(F)cc4C(F)(F)F)OC[C@]4(C)[C@H]3C2=C(CN4C(=O)OC(C)(C)C)[C@H](C)C1COC (stereo partly specified) |  | inactive
9 | CC(C)CCn1nnnc1C(c1ccc(F)cc1)N1CCN(C(=O)c2ccco2)CC1 (stereo unspecified) |  | 14.1 µM (active)
10 | Cc1noc(C)c1-c1nccc(N(C)Cc2ccco2)n1 |  | inactive
11 | O=C(NCCCCc1ccccc1)C1CC(c2ccccc2[N+](=O)[O-])=NO1 (stereo unspecified) |  | 0.1 µM (active)
12 | Cc1c(C(=O)NN2CCN(C)CC2)cccc1[N+](=O)[O-] |  | inactive
13 | CC(C)=CCNc1ncnc2nc[nH]c12 | 10.2% [at 11.4 µM] (inactive) | 
14 | CNc1nc(-c2cccc(C#N)c2)nc2ccccc12 |  | inactive
15 | CC(=O)Nc1nnc(S(N)(=O)=O)s1 | 2.74% [at 25.6 µM] (inactive) | 
16 | C=CCNC(=O)C1CCN(S(=O)(=O)CC)CC1 |  | inactive
17 | Cc1noc(C)c1-c1cncnc1N(C)Cc1ccco1 |  | inactive
18 | CN(C)CCCN=c1c2ccccc2n(C)c2[nH]c(=O)n(C)c(=O)c12 | 13.4% [at 11.4 µM] (inactive) | 
19 | COC(=O)[C@@]1(Cc2ccc(OC)cc2)[C@@H]2C(=CC(=O)[C@H]2CC(=O)C(=O)N(C)C)CN1C(=O)c1ccccc1 |  | inactive
20 | CSc1nnc(-c2cc3c(-c4ccccc4)nn(C)c3s2)n1C |  | inactive
21 | N#Cc1cccc(-c2cncnc2NCc2cccnc2)c1 |  | inactive
22 | Cc1ccc(N(CC(N)=O)C2SC(=O)N(Cc3cccc(C(=O)O)c3)C2=O)cc1 (stereo unspecified) |  | inactive
23 | COC(=O)c1cc(=O)n(C2CC2)c(=NC2CC2)s1 |  | inactive
24 | c1cnc(N2CCN(Cc3ccc4c(c3)OCO4)CC2)nc1 |  | 1 µM (active) and 200 nM (active) and inactive
25 | COC(=O)Cn1cc(/C=N/NC(=O)c2ccc(C#N)cc2F)c2ccccc21 |  | inactive
